Composite z-score and z-score data for 9 compounds are collected here from PubChem BioAssay.

For assay [1], the system named is PRMT1 (protein arginine N-methyltransferase 1). The experiment in a line: small molecules binding arginine methyltransferase PRMT1 – biochemical, small-molecule microarray, 635 nm fluorescence, primary screen (AID 1088).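 Also: binding of Prmt1 protein to compounds spotted on small-molecule microarray slides.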 As to conditions: higher = more signal.
A short description of assay [2]: growth effects on S. cerevisiae YJM789 – YJM789 clinical isolate, OD600, 24 h, basal, primary screen (AID 1089).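 Also: growth of clinical yeast isolate S. cerevisiae YJM 789 seeded 1000 cells per well; test concentration not given here.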 As to conditions: higher = more signal, called active from +8 up or from −8 down.
A short description of assay [3]: S. pombe growth modifiers, basal conditions – strain 972, OD600, 24 h, no modulator, primary screen (AID 1090).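 Also: basal condition with compound alone and no growth modifier present; test concentration not given here.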 As to conditions: S. pombe 972 growth, higher = more signal, called active from +8 up or from −8 down.
Assay [4] is described as follows: budding yeast growth modifiers under rapamycin – strain BY4716, OD600, 96 h, primary screen (AID 1091). Also: test concentration not given here. As to conditions: S. cerevisiae BY4716 + rapamycin, higher = more signal, called active from +8 up or from −8 down.
The target in assay [5] is Torsin-1A-interacting protein 2 (Homo sapiens) (UniProt Q8NFQ8). Briefly: small molecules binding lysate-expressed LULL1 – cell lysate, human LULL1 lysate, 635/667 nm fluorescence, primary screen (AID 1092).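 Also: probe is lysate of COS7 cells overexpressing human LULL1; score merges per-feature 667 nm fluorescence with signal-to-noise.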 As to conditions: small-molecule microarray, hLULL1 lysate binding, 635 nm fluorescence; higher = more signal.
Chain of Torsin-1A-interacting protein 2 (Homo sapiens) (Q8NFQ8 whole entry, looked up): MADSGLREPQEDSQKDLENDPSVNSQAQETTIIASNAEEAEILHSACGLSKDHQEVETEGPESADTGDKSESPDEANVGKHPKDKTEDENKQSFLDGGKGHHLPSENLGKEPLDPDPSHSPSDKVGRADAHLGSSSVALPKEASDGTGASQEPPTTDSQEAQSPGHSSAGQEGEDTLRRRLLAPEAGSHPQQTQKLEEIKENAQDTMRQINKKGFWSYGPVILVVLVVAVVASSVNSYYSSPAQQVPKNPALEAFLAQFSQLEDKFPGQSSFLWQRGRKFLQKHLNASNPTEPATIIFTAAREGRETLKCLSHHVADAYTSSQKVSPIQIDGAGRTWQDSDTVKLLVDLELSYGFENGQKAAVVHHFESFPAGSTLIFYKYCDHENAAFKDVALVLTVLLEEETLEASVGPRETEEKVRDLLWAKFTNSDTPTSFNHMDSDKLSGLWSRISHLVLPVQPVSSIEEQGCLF
Assay [6] in a line: optical density change of DRC41 E. coli – strain DRC41, OD650, 24 h, E. coli filamentation project, primary screen (AID 1093).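 Also: MC1000 strain lacking acrAB efflux and sulA so SOS filamentation is blocked; test concentration not given here.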 Particulars: E. coli DRC41 growth, higher = more signal, called active from +8 up or from −8 down.
Assay [7] in a line: probe aLefty2 binding to arrayed compounds – biochemical, biotinylated probe, 635/667 nm fluorescence, primary screen (AID 1094).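 Also: score merges spot fluorescence near 667 nm with spot signal-to-noise ratio.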 Particulars: small-molecule microarray, higher = more signal.
The test system of assay [8] is Noggin (protein binding on small-molecule microarray). The experiment in a line: small molecules binding Noggin protein – biochemical, 635/667 nm fluorescence, primary screen (AID 1095).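 Also: score merges 667 nm feature fluorescence with signal to noise over triplicate slides.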 Particulars: 635 nm fluorescence, higher = more signal.
Assay [9] concerns the target Neurogenic locus notch homolog protein 3 (Homo sapiens) (UniProt Q9UM47). The experiment in a line: small molecules binding NOTCH3 protein – biochemical, 635/667 nm fluorescence, primary screen (AID 1096). As to conditions: small-molecule microarray, 635 nm fluorescence, higher = more signal.
A short description of assay [10]: probe aEGFR binding to arrayed compounds – biochemical, biotinylated probe, 635/667 nm fluorescence, primary screen (AID 1097).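 Also: probe is a biotinylated anti-EGFR antibody binding compounds printed on slides; score combines fluorescence near 667 nm and signal to noise of each spot.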 Particulars: small-molecule microarray, higher = more signal.
Assay [11] relates to Plasmodium falciparum Sir2 (PF13_0152, Sir2A). Briefly: Plasmodium falciparum Sir2A binding compounds – biochemical, small-molecule microarray, 635 nm fluorescence, primary screen (AID 1098).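 Also: score merges spot fluorescence intensity with its signal-to-noise ratio.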 As to conditions: fluorescence 635 nm, higher = more signal.
Assay [12] in a line: probe aDKK1 binding to arrayed compounds – biochemical, biotinylated probe, 635/667 nm fluorescence, primary screen (AID 1099).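 Also: score merges 667nm spot fluorescence with signal to noise across triplicate slides; reference of the scale not given here.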 Particulars: small-molecule microarray, higher = more signal.
Assay [13] in a line: probe aCHRDL2 binding to arrayed compounds – biochemical, biotinylated probe, 635/667 nm fluorescence, primary screen (AID 1100). As to conditions: small-molecule microarray, higher = more signal.
Assay [14] in a line: change in splice reporter luminescence, either direction, cell-based, HEK293, spliceosome inhibition project, primary screen (AID 1101).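 Also: HEK293 cells carrying a splicing-competent luciferase reporter gene; test concentration not given here.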 As to conditions: HEK293 splicing luciferase reporter, 24 h, higher = more signal, called active from +8 up or from −8 down.
Assay [15] addresses Fibroblast growth factor 10 (Homo sapiens) (UniProt O15520). Briefly: compounds binding fibroblast growth factor 10 – biochemical, small-molecule microarray, 635 nm fluorescence, primary screen (AID 1102). As to conditions: FGF10 binding, fluorescence 635 nm, higher = more signal.
The subject of assay [16] is glycogen synthase kinase-3 (GSK3A per assay name; protocol says GSK3B). The experiment in a line: compounds binding glycogen synthase kinase-3 – biochemical, small-molecule microarray, 635 nm fluorescence, GSK3A, primary screen (AID 1103). Also: the record names both GSK3A and GSK3B. Particulars: fluorescence 635 nm, higher = more signal.
In assay [17] the target is Epidermal growth factor receptor (Homo sapiens) (UniProt P00533). Briefly: compounds binding epidermal growth factor receptor – biochemical, small-molecule microarray, 635 nm fluorescence, primary screen (AID 1104).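 Also: score merges 667 nm emission intensity with spot signal to noise over triplicate slides.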 As to conditions: EGFR binding, higher = more signal.
Chain of Epidermal growth factor receptor (Homo sapiens) (P00533 whole entry, looked up): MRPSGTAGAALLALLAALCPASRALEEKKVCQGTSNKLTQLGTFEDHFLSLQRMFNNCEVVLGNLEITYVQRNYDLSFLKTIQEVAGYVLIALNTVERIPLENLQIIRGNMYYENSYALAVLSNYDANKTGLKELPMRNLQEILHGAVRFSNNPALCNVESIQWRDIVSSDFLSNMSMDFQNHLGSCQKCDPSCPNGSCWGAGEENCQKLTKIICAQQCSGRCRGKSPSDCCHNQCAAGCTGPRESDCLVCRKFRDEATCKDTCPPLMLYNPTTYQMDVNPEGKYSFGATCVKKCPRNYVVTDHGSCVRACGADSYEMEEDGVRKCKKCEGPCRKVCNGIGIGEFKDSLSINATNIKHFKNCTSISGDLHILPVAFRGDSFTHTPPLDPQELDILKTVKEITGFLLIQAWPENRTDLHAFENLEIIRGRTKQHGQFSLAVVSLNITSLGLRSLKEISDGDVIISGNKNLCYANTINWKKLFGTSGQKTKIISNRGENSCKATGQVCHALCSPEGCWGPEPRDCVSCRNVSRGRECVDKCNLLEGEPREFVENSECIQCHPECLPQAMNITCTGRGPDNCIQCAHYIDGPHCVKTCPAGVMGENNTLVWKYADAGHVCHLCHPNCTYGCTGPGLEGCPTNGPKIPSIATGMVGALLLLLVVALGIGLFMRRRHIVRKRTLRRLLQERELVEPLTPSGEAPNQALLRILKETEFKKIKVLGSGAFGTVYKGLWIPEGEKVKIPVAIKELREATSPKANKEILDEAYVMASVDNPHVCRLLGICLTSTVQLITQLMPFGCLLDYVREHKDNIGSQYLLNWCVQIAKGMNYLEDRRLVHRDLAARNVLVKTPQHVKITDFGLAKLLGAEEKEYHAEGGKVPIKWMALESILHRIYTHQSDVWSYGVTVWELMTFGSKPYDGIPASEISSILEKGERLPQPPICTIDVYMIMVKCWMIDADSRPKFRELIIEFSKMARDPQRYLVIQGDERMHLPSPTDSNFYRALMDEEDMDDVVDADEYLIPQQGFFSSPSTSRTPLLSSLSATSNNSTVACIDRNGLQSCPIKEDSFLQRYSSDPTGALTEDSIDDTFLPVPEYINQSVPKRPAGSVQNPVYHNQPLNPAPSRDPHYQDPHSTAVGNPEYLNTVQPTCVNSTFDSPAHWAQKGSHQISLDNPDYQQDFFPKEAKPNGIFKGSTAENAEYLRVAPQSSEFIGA
Assay [18] deals with Follistatin-related protein 3 (Homo sapiens) (UniProt O95633). Briefly: compounds binding follistatin-related protein 3 – biochemical, small-molecule microarray, 635 nm fluorescence, primary screen (AID 1105).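 Also: score merges emission near 667 nm and signal to noise per printed spot across three slides.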 As to conditions: FSTL3 binding, higher = more signal.
Chain of Follistatin-related protein 3 (Homo sapiens) (O95633 whole entry, looked up): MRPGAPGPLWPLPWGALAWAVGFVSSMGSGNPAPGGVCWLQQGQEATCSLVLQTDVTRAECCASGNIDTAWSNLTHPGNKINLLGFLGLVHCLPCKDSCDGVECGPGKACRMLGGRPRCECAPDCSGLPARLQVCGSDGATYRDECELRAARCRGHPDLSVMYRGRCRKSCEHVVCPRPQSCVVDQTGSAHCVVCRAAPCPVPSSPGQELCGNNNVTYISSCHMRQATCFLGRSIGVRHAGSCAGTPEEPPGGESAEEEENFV
Assay [19] concerns the target Dickkopf-related protein 1 (Homo sapiens) (UniProt O94907). The experiment in a line: small molecules binding DKK1 protein – biochemical, small-molecule microarray, 635 nm fluorescence scan, primary screen (AID 1106).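 Also: score merges emission near 667 nm with signal to noise over three replicate slides.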 Particulars: higher = more signal.
Assay [20] deals with Inhibin beta A chain (activin A). Briefly: small molecules binding activin A – biochemical, small-molecule microarray, 635 nm fluorescence scan, primary screen (AID 1107).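 Also: mouse activin A protein probed at 4.33 µg/mL on printed slides; score merges bound-protein fluorescence near 667 nm with spot signal-to-noise.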 As to conditions: INHBA, higher = more signal.

Each structure is given as a SMILES string. Activity calls are given as the source filed them.

Chain of Neurogenic locus notch homolog protein 3 (Homo sapiens) (Q9UM47 whole entry, looked up): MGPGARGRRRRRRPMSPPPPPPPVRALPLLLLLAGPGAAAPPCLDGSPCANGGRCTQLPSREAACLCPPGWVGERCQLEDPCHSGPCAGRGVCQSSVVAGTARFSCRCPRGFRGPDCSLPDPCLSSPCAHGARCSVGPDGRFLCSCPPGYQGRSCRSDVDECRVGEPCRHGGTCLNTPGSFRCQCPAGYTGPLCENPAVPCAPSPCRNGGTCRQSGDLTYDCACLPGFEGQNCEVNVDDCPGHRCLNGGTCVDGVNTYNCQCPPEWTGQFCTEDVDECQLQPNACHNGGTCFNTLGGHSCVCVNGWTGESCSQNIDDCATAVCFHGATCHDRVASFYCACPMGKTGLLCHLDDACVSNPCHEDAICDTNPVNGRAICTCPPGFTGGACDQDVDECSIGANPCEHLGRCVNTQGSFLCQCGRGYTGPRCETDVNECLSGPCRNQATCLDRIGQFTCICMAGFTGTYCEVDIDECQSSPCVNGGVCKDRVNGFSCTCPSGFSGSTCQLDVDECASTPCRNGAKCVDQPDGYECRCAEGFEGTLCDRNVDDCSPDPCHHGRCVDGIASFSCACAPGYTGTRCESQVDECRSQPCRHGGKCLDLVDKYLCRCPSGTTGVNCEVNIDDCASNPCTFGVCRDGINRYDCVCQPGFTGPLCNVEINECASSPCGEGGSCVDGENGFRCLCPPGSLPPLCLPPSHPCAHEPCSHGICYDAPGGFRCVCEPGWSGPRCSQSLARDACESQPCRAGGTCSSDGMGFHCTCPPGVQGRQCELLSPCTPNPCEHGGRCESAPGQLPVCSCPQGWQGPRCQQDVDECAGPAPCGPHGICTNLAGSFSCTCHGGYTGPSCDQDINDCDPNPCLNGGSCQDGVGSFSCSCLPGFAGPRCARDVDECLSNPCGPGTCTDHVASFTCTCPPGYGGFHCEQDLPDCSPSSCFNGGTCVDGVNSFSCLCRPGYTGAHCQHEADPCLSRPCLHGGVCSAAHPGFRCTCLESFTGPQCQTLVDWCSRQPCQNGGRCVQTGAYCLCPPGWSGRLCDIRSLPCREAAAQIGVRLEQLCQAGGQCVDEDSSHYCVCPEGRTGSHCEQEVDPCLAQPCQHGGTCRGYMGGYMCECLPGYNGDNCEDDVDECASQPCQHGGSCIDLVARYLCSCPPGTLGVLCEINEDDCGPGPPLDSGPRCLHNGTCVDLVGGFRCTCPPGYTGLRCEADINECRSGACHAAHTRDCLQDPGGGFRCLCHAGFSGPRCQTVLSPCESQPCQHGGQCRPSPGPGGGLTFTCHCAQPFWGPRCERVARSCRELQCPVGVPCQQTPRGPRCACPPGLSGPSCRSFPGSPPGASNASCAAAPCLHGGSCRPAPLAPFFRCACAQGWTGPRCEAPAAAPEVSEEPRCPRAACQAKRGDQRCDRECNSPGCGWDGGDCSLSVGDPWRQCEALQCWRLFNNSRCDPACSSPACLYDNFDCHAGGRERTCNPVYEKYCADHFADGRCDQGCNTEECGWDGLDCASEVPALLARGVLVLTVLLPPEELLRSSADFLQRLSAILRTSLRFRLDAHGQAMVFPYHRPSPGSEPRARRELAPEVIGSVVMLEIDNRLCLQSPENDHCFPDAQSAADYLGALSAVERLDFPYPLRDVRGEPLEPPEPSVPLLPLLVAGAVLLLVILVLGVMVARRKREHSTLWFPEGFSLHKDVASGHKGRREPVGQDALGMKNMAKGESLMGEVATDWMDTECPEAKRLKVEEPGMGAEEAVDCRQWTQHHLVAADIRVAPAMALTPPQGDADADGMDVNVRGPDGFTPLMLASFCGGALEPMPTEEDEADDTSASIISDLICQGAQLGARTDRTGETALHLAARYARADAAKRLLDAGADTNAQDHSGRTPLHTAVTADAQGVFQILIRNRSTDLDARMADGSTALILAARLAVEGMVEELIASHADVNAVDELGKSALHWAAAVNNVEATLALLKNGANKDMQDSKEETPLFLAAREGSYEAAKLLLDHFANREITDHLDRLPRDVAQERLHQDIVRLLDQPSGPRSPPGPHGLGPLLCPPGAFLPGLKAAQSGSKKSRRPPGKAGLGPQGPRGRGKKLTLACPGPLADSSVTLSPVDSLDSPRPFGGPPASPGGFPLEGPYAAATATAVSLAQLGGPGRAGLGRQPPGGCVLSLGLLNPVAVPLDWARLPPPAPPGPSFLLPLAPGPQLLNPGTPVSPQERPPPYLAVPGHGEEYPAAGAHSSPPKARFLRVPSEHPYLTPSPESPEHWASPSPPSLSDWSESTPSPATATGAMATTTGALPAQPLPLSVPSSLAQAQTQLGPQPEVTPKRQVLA
Chain of Dickkopf-related protein 1 (Homo sapiens) (O94907 whole entry, looked up): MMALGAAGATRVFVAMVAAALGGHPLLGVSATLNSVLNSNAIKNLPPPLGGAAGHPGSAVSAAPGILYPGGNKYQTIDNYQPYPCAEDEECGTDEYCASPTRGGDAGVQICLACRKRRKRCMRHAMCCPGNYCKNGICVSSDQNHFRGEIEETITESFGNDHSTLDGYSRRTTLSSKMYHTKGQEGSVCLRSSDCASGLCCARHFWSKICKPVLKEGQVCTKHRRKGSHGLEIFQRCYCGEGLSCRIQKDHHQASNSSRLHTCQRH
Chain of Fibroblast growth factor 10 (Homo sapiens) (O15520 whole entry, looked up): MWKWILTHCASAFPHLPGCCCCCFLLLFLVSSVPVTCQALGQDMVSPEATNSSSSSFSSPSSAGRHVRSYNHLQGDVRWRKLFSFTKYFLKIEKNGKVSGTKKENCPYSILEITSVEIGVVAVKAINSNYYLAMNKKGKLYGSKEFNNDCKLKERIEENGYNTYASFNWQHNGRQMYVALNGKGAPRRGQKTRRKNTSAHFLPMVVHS

As for `Cc1ccc([C@@H]2CC=C(C(=O)O)[C@H](c3ccccc3)N2S(=O)(=O)c2ccc(C)cc2)cc1`, the composite z-score in assay [1] is 1.55; in assay [5], 3.24; in assay [7] it was 0.755; in [8], -0.971; in assay [9], 0.673; in assay [10], 0.0582. Also, the composite z-score was 1.44 in assay [11]; 0.52 in [12]; 1.23 in assay [13]; 1.24 in assay [15]; 0.78 in assay [16]; -0.755 in assay [17]. In addition, the composite z-score in [18] was 0.0604; in assay [19], -1.69; in [20] it was -0.575. The z-score in assay [2] was -0.0782 (inactive); in [3], -0.249 (inactive); in assay [4], -0.269 (inactive); in assay [6] it was -1.25 (inactive); in assay [14] it was 0.0744 (inactive).

As for `C[C@@H]1NC(=O)CC=C[C@@H](C)[C@@H]2C=C[C@H](O)[C@@H](COC(=O)[C@H](C)NC(=O)CC=C[C@@H](C)[C@@H]3C=C[C@H](O)[C@@H](COC1=O)O3)O2`, the composite z-score in assay [1] is 0.0027; in assay [5], -0.178; in [7] it was -0.221; in [8] it was 0.464; in assay [9], 0.108; in [10], -0.0262. For the same compound, the composite z-score in assay [11] was 0.231; in [12], -0.555; in [13], -0.925; in [15], 0.544; in assay [16], 0.217; in assay [17] it was 0.418. Moreover, the figures for the composite z-score in assay [18], in assay [19] and in assay [20] were 0.632, 0.849 and 0.0277, respectively. The z-score in [2] was -1.07 (inactive); in [3] it was -2.24 (inactive); in [4] it was -0.764 (inactive); in [6], 0.602 (inactive); in assay [14] it was -1.61 (inactive).

With `O=C1C2C=CC(C(O)Cc3ccccc3)N(Nc3ccc([N+](=O)[O-])cc3)C2C(=O)N1c1ccccc1` (stereo not given), the composite z-score in [1] came to 0.623; in assay [5], 2.92; in [7] it was 0.232; in [8] it was 0.278; in assay [9], 0.864; in assay [10] it was 0.268. Moreover, the composite z-score in assay [11] stood at 1.04; in [12], 1.07; in assay [13], 0.498; in assay [15], 0.653; in assay [16], 0.539; in assay [17] it was 0.277. Further, the composite z-score in assay [18] was 0.576; in assay [19], -0.0044; in assay [20], 0.582. The z-score was -0.442 (inactive) in [2]; 0.38 (inactive) in assay [3]; 1.18 (inactive) in assay [4]; -0.209 (inactive) in assay [6]; 0.843 (inactive) in [14].

As for `[N-]=[N+]=NCc1ccccc1C[C@]1(C(N)=O)N=C(c2ccc(OCCCO)cc2)O[C@H]1c1ccccc1CN=[N+]=[N-]`, the composite z-score in [1] turned out to be 1.32; in assay [5] it was 3; in assay [7], 0.544; in assay [8], 0.0263; in [9], 0.904; in [10], 0.145. Further, the composite z-score was 1.49 in [11]; 1.51 in assay [12]; 1.29 in [13]; 0.72 in assay [15]; 0.265 in assay [16]; -0.37 in assay [17]. For the same compound, the composite z-score in [18] was 0.186; in assay [19] it was -0.9; in assay [20] it was 1.41. The z-score in assay [2] was -2.38 (inactive); in assay [3], -2.11 (inactive); in [4], -0.525 (inactive); in [6], -0.0236 (inactive); in assay [14], -1.63 (inactive).

Consider `CO[C@H]1COC(=O)CC=C[C@@H](C)COC(=O)[C@@H](C)NC(=O)CC=C[C@@H]1C`, for which the composite z-score is 1.53 in assay [1]; -0.55 in assay [5]; -0.179 in [7]; 1.83 in assay [8]; 0.473 in assay [9]; -0.0243 in assay [10]. The composite z-score in [11] is 1.35; in [12], -0.954; in assay [13], -1.84; in assay [15], 0.567; in [16], 0.967; in assay [17], 1.39. Besides, the composite z-score in assay [18] is 1.45; in assay [19] it was 2.01; in [20], -0.529. Besides, the z-score in [2] is -3.75 (inactive); in assay [3], -2.87 (inactive); in [4] it was -2.71 (inactive); in assay [6], -0.288 (inactive); in assay [14], -2.81 (inactive).

As to `COCCOC(=O)N1C(=O)[C@@]2(c3cc(C#CCCO)ccc31)[C@H](C(=O)N1CCCCCCC1)[C@H]1C(=O)O[C@H](c3ccccc3)[C@H](c3ccccc3)N1[C@@H]2c1ccc(O)cc1`, the composite z-score in assay [1] was found to be 1.56; in assay [5] it was 2.91; in [7] it was 1.08; in assay [8] it was 1.11; in assay [9], 1.05; in assay [10] it was 0.0645. Also, the composite z-score in assay [11] came to 1.46; in assay [12], 1.53; in assay [13], 1.19; in assay [15], 0.494; in [16] it was 1.28; in [17], 0.292. The composite z-score in assay [18] is 1.3; in [19], 0.4; in [20] it was 1.27. Also, the z-score in [2] is -3.75 (inactive); in [3], -2.94 (inactive); in [4], -1.62 (inactive); in assay [6], 3.27 (inactive); in assay [14], -1.15 (inactive).

`O=C1C[C@@](C(=O)NCCN2CCOCC2)(c2ccc([N+](=O)[O-])cc2)[C@@H](c2ccc(CO)cc2)N1C1CCCCC1`: the composite z-score in assay [1] was 1.55; in [5], 3.07; in [7], 0.138; in [8], 0.515; in assay [9] it was 1.12; in assay [10], 0.23. Besides, the composite z-score amounted to 1.2 in assay [11]; 0.653 in assay [12]; 1.02 in assay [13]; 0.798 in [15]; 1.02 in assay [16]; 0.789 in assay [17]. Also, the composite z-score in assay [18] is 0.662; in assay [19], -0.0544; in [20], 0.64. Also, the z-score in [2] was 0.406 (inactive); in assay [3], -0.824 (inactive); in assay [4] it was -0.468 (inactive); in [6], 1.48 (inactive); in [14] it was 0.281 (inactive).

Consider `CCCN1C(=O)[C@@]2(CCS(=O)(=O)c3ccccc3)N=C(c3ccc(OCCCO)cc3)O[C@H]2c2ccccc21`, for which the composite z-score is 1.53 in assay [1]; 2.8 in assay [5]; 0.0686 in assay [7]; 1.03 in [8]; 1.09 in assay [9]; -0.0118 in assay [10]. Also, the composite z-score in assay [11] came out at 0.915; in assay [12] it was 0.164; in assay [13] it was 0.827; in assay [15] it was 0.736; in assay [16], 1.31; in [17], 0.279. The composite z-score worked out at 0.998 in [18], 0.503 in [19] and 0.96 in assay [20]. Further, the z-score is 0.817 (inactive) in [2]; 0.69 (inactive) in assay [3]; 4.5 (inactive) in assay [4]; 0.341 (inactive) in assay [6]; 0.597 (inactive) in assay [14].

Take `C=C(C)[C@@H]1CC=C(C(O)C2C=CC3C(=O)NC(=O)C3N2Nc2ccccn2)CC1` (stereo not given in full): the composite z-score in assay [1] was determined as 1.55; in assay [5], 2.76; in assay [7], 0.607; in assay [8], 1.9; in assay [9], 1.02; in assay [10], 0.641. For the same compound, the composite z-score in assay [11] was found to be 1.66; in [12] it was 0.946; in assay [13] it was 0.287; in assay [15], 1.14; in assay [16] it was 1.32; in assay [17], 1.88. The composite z-score was found to be 1.65 in [18], 2.16 in assay [19] and 1.81 in [20]. The z-score in [2] was 0.0118 (inactive); in assay [3] it was 0.514 (inactive); in assay [4], -0.285 (inactive); in [6], -0.953 (inactive); in assay [14], 1.1 (inactive).
